# Compounds with a hit are over-represented: about 22% of the library has one in this group of screens.
# LmPK inh – qHTS Assay for Inhibitors of Leishmania Mexicana Pyruvate Kinase (LmPK); Q27686; purified LmPK, Kinase-Glo ATP luminescence, 1 h; Potency, µM (series often up to 57.5 µM), inactives show at the highest dose activity change, negative = inhibition, most hits filed as inhibitors; 290,000 tested, 0.37% active; AID 1721, 2009; note: potency is the fitted concentration of half-maximal effect; % is set by controls: 0 for no effect and ±100 for the full control effect
# Target sequence (Q27686 whole entry, looked up): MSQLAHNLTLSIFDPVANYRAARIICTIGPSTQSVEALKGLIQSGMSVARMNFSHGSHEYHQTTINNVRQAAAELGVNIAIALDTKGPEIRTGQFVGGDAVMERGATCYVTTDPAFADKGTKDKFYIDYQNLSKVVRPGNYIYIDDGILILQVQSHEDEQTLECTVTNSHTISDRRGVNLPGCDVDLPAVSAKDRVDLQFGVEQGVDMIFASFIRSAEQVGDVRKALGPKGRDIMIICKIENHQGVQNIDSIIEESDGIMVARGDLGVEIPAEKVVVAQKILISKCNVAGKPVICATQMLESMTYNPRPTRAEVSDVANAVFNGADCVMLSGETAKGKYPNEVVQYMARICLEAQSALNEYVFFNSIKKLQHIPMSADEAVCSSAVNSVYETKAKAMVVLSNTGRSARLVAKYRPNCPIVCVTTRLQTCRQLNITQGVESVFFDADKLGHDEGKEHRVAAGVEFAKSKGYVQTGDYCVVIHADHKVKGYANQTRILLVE
#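 Purified LmPK (0.1 nM) converted ADP (0.1 mM) to ATP with PEP (0.5 mM) in imidazole buffer pH 7.2 with KCl and MgCl2, 1 h at room temperature. ATP was read by Kinase-Glo luminescence; data normalized to uninhibited and no-enzyme controls.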
# Pf growth 96h – Primary qHTS for delayed death inhibitors of the malarial parasite plastid, 96 hour incubation; P. falciparum luciferase reporter growth, 96 h; Potency, µM (doses to about 28.7 µM), for inactives: top-dose activity change, negative = inhibition, usual class: inhibitors; 320,000 tested, 6.9% active; note: potency is the fitted concentration of half-maximal effect; % is set by controls: 0 for no effect and ±100 for the full control effect
#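 Erythrocytes infected with luciferase-expressing P. falciparum were dispensed at 2% hematocrit and 0.05% parasitemia (final), then incubated with compounds 96 hours at 37 C in 5% CO2. Luminescence after detection reagent addition reported growth.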
# Cycloheximide cs – Cycloheximide Counterscreen for Small Molecule Inhibitors of Shiga Toxin; max response, %; cell reporter, cycloheximide protein synthesis inhibition counterscreen; 300,000 tested, 12% active; in the data active = max response mostly above about 13%, no sharp cut-off; inactive = mostly below about 14%; note: read at 38.3 µM for the half of the compounds with a filed dose; 0% is about no effect
# Shiga toxin inh – A qHTS for Small Molecule Inhibitors of Shiga Toxin; 290,000 tested, 9.2% active; Vero cells, Shiga toxin protein synthesis inhibition reporter; inhibition, % at 38.7 µM; in the data active = inhibition mostly above about 28%, no sharp cut-off; inactive = mostly below about 43%; note: 0% is about no effect
# Pf growth 48h – Primary qHTS for delayed death inhibitors of the malarial parasite plastid, 48 hour incubation | AID 504832, 2011 | Potency, µM (titrated, usually from 28.7 µM), without a hit: at the highest dose activity change, negative = inhibition, usual class: inhibitors | 310,000 tested, 5.9% active | P. falciparum luciferase growth in erythrocytes, 48 h; note: potency is the fitted concentration of half-maximal effect; % is set by controls: 0 for no effect and ±100 for the full control effect
#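 Luciferase-expressing parasites in RBCs, 2% Hct / 0.1% parasitemia final; RPMI 1640 + 0.5% Albumax; 37 C, 5% CO2, one generation; luminescence read-out, lower signal = inhibition.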
# * hit, by the source's call; i = inactive; ? = inconclusive; . = no result given. Unless noted, calls come from the whole dose curve; as a rule, active = well fitted inhibition curve with a large enough effect; inconclusive = small, poorly fitted or top-dose-only effect, or another doubt; inactive = no such curve, though single readings can be large or run the other way.
SMILES,LmPK inh,Pf growth 96h,Cycloheximide cs,Shiga toxin inh,Pf growth 48h
COc1ccc(OCCCC(=O)Nc2nccs2)cc1,-1%,?,13*,20,?
Cc1csc(NC(=O)CN(C)S(=O)(=O)c2cccc3cccnc23)n1,-1%,66%,5,4,.
COc1ccc(CNc2ccc(C)c(C)c2)cc1,-3%,0%,41*,57*,69%
CNC(=O)c1sc(-c2ccccn2)nc1C,-7%,95%,4,10,35%
CNC(=O)C(=O)NCC1OCCN1S(=O)(=O)c1ccc(C)cc1 (configuration not stated),-17%,22%,1,-29,7%
CC1(C)NC(=O)N(CC(O)CN(c2ccccc2)S(=O)(=O)c2ccccc2[N+](=O)[O-])C1=O (configuration not stated),-1%,3%,-2,-15,7%
COc1ccc(Nc2nc3ccc(OC)cc3s2)cc1,4%,i,44*,82*,126%
CCN(c1ccccc1)S(=O)(=O)c1ccc(NC(=O)c2ccco2)cc1,4%,41%,-2,3,10µM*
COc1cccc(C(c2c(NC(=O)c3ccco3)sc(C)c2C)N2CCOCC2)c1 (configuration not stated),.,3.3µM*,.,.,4.7µM*
Cc1cc(C(=O)CCl)c(C)n1-c1c(C)n(C)n(-c2ccccc2)c1=O,0%,6.6µM*,7,12,8.3µM*
CCC(=O)n1nc(-c2ccccc2)nc1NCc1ccccc1,-3%,100%,23*,71*,21%
O=C(c1ccco1)N1CCN(Cc2nnc(-c3cccc(Cl)c3)o2)CC1,6%,10%,-2,2,-8%
CC(=O)n1cc([C@@H]2C=C(C(=O)N3CCN(Cc4ccc5c(c4)OCO5)CC3)O[C@H](OCCCCO)C2)c2ccccc21,6%,12µM*,-3,-16,?
Cc1cccc(C)c1NC(=S)N1CCC(c2ccccc2)C1 (configuration not stated),8%,9%,1,-12,55%
O=C(CSc1ccc(-c2ccc(F)cc2)nn1)NCC1CCCO1 (configuration not stated),1%,27%,7,5,17%
Cc1cccc(-n2ncc3c(N4CCCc5ccccc54)ncnc32)c1,0%,-32%,31,39,.
Cc1cc(OCCN2CCOCC2)ccc1C(C)C,-2%,-8%,48*,60*,31%
COC(=O)N/N=C/c1cc(C)n(-c2ccc(F)cc2)c1C,-2%,11%,37*,88*,-2%
COc1cccc(OCCn2cc(C(=O)c3ccco3)c3ccccc32)c1,2%,0%,18,43,1.9µM*
CCc1ccc(-c2cn3nc(C)c(C)nc3n2)cc1,1%,90%,-1,-24,31%
CC(=O)c1ccc(NS(=O)(=O)c2cccc(C(=O)Nc3ccccc3C(=O)O)c2)cc1,-6%,22%,-2,-3,27%
O=C(CCCOc1ccccc1)Nc1ccncc1,-1%,1%,6,33,10%
Cc1ccc(/C=C/C(=O)N2CCN(Cc3ccccc3)CC2)o1,2%,402%,16,-37,0%
Cn1nc(-c2ccc(C(=O)N3CCN(Cc4ccccc4)CC3)cc2)c2ccccc2c1=O,9%,13µM*,-2,-13,.
Cc1cccc(NC(=O)Nc2ccc(C#N)cc2)n1,1%,?,18*,17,-7%
SMILES,LmPK inh,Pf growth 96h,Cycloheximide cs,Shiga toxin inh,Pf growth 48h
Cc1cc(-c2nnc3n2CCCCC3)c(C)n1-c1ccccc1,-1%,?,12,91*,-24%
Cc1ccc(C(=O)COc2ccc3ccc(=O)oc3c2)cc1,4%,11%,-4,-4,6%
CC(C)(C)C(=O)Nc1sc2c(c1C#N)CCCCC2,2%,9%,10,23,-2%
CCC(C(=O)NC1CCCC1)N(C(=O)Cn1nnc(-c2ccc(OC)c(OC)c2)n1)C1CCCCC1 (configuration not stated),-8%,?,-3,-7,9.3µM*
COc1ccc(N2CCN(c3ncnc4scc(-c5ccc(F)cc5)c34)CC2)cc1,-3%,12µM*,11,-6,?
Cc1nc(COC(=O)c2c(C)nn(-c3ccccc3)c2C)cs1,-2%,?,35*,100*,-19%

# From PubChem
